In PubChem BioAssay AID651815 (National Center for Advancing Translational Sciences (NCATS), 2012):
“And” between values parts separate entries of the source, which are not always exact repeats. Equal values may be shown once. Screen size: about 2,100 compounds; about 1,100 (52%) were called active. Another 29% or so got no clear call; they are omitted. The set was probably picked from earlier hits. This is one part of the list. Values without a mark were called inactive. Calls come from the whole dose curve; as a rule, active = well fitted inhibition curve with a large enough effect; inconclusive = small, poorly fitted or top-dose-only effect; inactive = no such curve, though single readings can be large or run the other way.

These molecules were tested against DNA dC->dU-editing enzyme APOBEC-3F (Homo sapiens) (UniProt Q8IUX4) (assay: qHTS for inhibitors of Vif-A3F interactions: Cherry picks counterscreen). Conditions: HeLa A3F-eYFP/Vif cells, eYFP fluorescence, 24 h; series mostly up to 46.1 µM; activity, negative = inhibitor: at the top concentration.
DNA dC->dU-editing enzyme APOBEC-3F (Homo sapiens), sequence (Q8IUX4 whole entry, looked up): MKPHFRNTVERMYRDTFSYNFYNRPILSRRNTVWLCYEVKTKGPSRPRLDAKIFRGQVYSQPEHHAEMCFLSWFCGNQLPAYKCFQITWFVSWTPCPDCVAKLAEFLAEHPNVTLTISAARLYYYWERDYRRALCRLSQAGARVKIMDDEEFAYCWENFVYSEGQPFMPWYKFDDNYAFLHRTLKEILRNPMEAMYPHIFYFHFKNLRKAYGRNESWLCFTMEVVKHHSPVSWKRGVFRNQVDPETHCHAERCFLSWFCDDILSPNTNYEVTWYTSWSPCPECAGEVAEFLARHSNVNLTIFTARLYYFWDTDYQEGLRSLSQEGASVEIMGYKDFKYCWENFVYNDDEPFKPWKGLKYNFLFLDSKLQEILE
Summary of the method: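 HeLa cells stably expressing A3F-eYFP and Vif, cultured overnight, then treated 24 h at 37 degrees C with compounds at several concentrations; yellow fluorescence (488 nm Ex/500-530 nm Em) imaged on Acumen; MG132 positive control.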
% is set by controls: 0 for no effect and ±100 for the full control effect; potency is the fitted concentration of half-maximal effect.
Note: nearly all actives have a fitted effect of over 65% in size.

Compound | Potency | activity, negative = inhibitor
Cc1ccc(/C=N/NC(=O)CCCOc2ccc(Cl)cc2Cl)cc1 | 4.98 µM (active) | –
CCN1CCc2c(sc(NC(=O)c3ccc(S(=O)(=O)N(CC)c4ccccc4)cc3)c2C(N)=O)C1 | 12.5 µM (active) | –
COC(=O)Cn1c(C)c(/C=C/c2cc[n+](C)cc2)c2ccccc21 | 9.2 µM (active) | –
COCCN1C(=O)/C(=C/c2ccc(N3CCCC3)cc2C)SC1=S | 2.91 µM (active) | –
O=C1/C(=C/c2ccc(N3CCCC3)cc2)NC(=S)N1C1CC1 | 14.6 µM (active) | –
Cc1ccc2nc(/C(C#N)=C\c3ccc(OC(=O)c4cccs4)cc3)[nH]c2c1 | 8.86 µM (active) | –
O=C(/C=C/c1ccco1)N1CCc2ccccc21 | – | -25.8%
CCOc1ccccc1NC(=O)Cn1nnc(C(=O)NCc2cccs2)c1N | 1.46 µM (active) | –
CCN(CC)c1ccc(/C=C/c2cccc[n+]2C)c(OC)c1 | 15.8 µM (active) | –
Cc1ccc(C(=O)NN(C)c2nc3ccccc3nc2C(F)(F)F)cc1 | 2.8 µM (active) | –
Cc1coc(NC(=O)CSc2nc(-c3ccncc3)cc(C(F)(F)F)c2C#N)n1 | 7.31 µM (active) | –
COc1cccc(NC(=O)c2sc3nc(C)c(C(=O)Nc4ccc(C)cc4C)c(-c4ccco4)c3c2N)c1 | – | -1.31%
Nc1nn(-c2ccccc2)c(N)c1N=Nc1ccccc1 | 2.23 µM (active) | –
COc1ccc(C2CC(c3ccncc3)=NN2c2ccc(S(N)(=O)=O)cc2)cc1 (centres undefined) | 20.6 µM (active) | –
C=CCOc1c(Cl)cc(C(=S)N2CCCC2)cc1OCC | 14 µM (active) | –
N#CC1=C(S)N(c2ccc(F)cc2)C2(CCCCC2)NC1=O | – | 16.2%
COc1cc(C(=O)NCCOc2cc(C)cc(C)c2)cc(OC)c1OC | 2.8 µM (active) | –
COc1cc(Cl)c(C)cc1Nc1nc2ccccc2nc1NS(=O)(=O)c1ccccc1 | 1.46 µM (active) | –
Cc1cc2cc(C#N)c(SCC(=O)Nc3nonc3C)nc2cc1C | 23.1 µM (active) | –
O=C(CN1c2cccc3cccc(c23)S1(=O)=O)Nc1ccc(S(=O)(=O)N2CCOCC2)cc1 | – | 0.571%

Compound | Potency | activity, negative = inhibitor
COc1cc(/C=C2/CCC/C(=C\c3cc(O)c(OC)c(Cl)c3)C2=O)cc(Cl)c1O | 13 µM (active) | –
Cc1cc(/C=C2\SC(=S)N(Cc3ccco3)C2=O)c(C)n1-c1cccnc1 | 20.6 µM (active) | –
COc1ccc(-c2cc(NC(C)=O)c3ncc(-c4cc(OC)c(OC)c(OC)c4)n3c2)cn1 | 7.04 µM (active) | –
Cc1ccnc(NC(=O)Nc2ccc3c(c2)N(C)C(=O)CS3)c1 | 23.1 µM (active) | –
Cc1ccc(Cn2c(SCc3ccc(C(=O)NC4CCCC4)cc3)nc3ccncc32)cc1 | – | -1.67%
O=C(Cc1nc2ccccc2[nH]c1=O)c1ccc(Cl)cc1 | 8.2 µM (active) | –
O=C(C[n+]1cccc2cc(Cl)ccc21)c1ccc2ccccc2c1 | 20.6 µM (active) | –
N#C/C(=C/c1ccc(N2CCCCC2)o1)c1cccc(F)c1 | 4.11 µM (active) | –
Cc1ccc2[nH]c(C(=O)NN=C3CCCCC3)c(-c3ccccc3)c2c1 | – | -6.62% [at 36.9 µM]
CN1CCN(c2ccc([N+](=O)[O-])cc2C(=O)c2ccc(Br)cc2)CC1 | 4.98 µM (active) | –
CCOc1cc(/C=C(/C#N)C(=O)Nc2ccc(O)cc2)cc(Br)c1O | 15.8 µM (active) | –
CCCn1nc(C(=O)N2CC(=O)Nc3ccccc32)c2ccccc2c1=O | 11.2 µM (active) | –
O=C(N=c1ccn(-c2nc3ccccc3nc2NS(=O)(=O)c2ccccc2)cc1)c1cccs1 | – | -19.2%
COc1ccc(/C=N/NC(=O)c2cc3c(OC)ccc(OC)c3[nH]2)cc1O | 4.44 µM (active) | –
O=c1c2cc3ccccc3n2cnn1Cc1ccccc1F | 14 µM (active) | –
O=C(Nc1nc(-c2ccccn2)cs1)C1CCCC1 | – | 4.01%
CC(C)n1cc(NC(=O)c2cc(-c3ccccc3)on2)cn1 | 3.53 µM (active) | –
Cc1c(NC(=O)c2csc3c2CCCC3)c(=O)n(-c2ccccc2)n1C | – | 9.75%
CN(C)c1ccc(C=C2SC(=S)NC2=O)cc1 | 7.04 µM (active) | –
NNC(=O)c1cc2sccc2s1 | – | -6.41% [at 36.9 µM]

Compound | Potency | activity, negative = inhibitor
COc1ccc(OC)c(Nc2nc(-c3ccncc3)nc3ccccc23)c1 | – | -24.7% [at 36.9 µM]
Cn1c(/C=C/c2ccc([N+](=O)[O-])o2)nc2ccccc2c1=O | 23.1 µM (active) | –
O=C(Nc1ccc(Cl)cn1)c1cccc(S(=O)(=O)N2CCCCCC2)c1 | – | 6.39% [at 36.9 µM]
CCOC(=O)c1c(NC(=O)CSc2nc3ccc(OC)cc3[nH]2)sc2c1CC(C)(C)NC2(C)C | – | -11.3%
CN(C)C(=O)c1cccc(-c2cnc3c(NC=O)cc(-c4ccccc4F)cn23)c1 | – | 1.13% [at 36.9 µM]
CCN(CC)c1ccc(/C=C/c2ccncc2)cc1 | 13 µM (active) | –
CCOC(=O)Cc1csc(NC(=O)c2sc3nc4c(C)cc(C)cc4cc3c2N)n1 | 16.4 µM (active) | –
Cc1ccccc1OCCc1c(C)[nH]c(=S)[nH]c1=O | 2.23 µM (active) | –
Cn1cc(C2=C(c3ccc(Cl)cc3Cl)C(=O)NC2=O)c2ccccc21 | 14.6 µM (active) and 20.6 µM (active) | –
N#C/C(=C\c1ccccc1[N+](=O)[O-])C(=O)NCc1ccccc1 | – | 0.631%
COc1cc(C2c3cc4c(cc3OC(C)(N3CCCC3)C2C)OCO4)cc(OC)c1OC (centres undefined) | 1.25 µM (active) | –
CCOc1cc(S(=O)(=O)NCc2ccc(OC)cc2)c(OCC)cc1-n1cnnn1 | 12.5 µM (active) | –
COc1ccc(CN(C(C)=O)c2cccc(C)c2C)cc1 | 15.8 µM (active) | –
COc1cccc(C(=O)N/N=C/C(Br)=C/c2ccccc2)c1 | 2.8 µM (active) | –
O=C(Cn1cnc2c(cnn2-c2ccc(F)cc2)c1=O)NCc1ccco1 | 9.94 µM (active) | –
Cc1cc(C)cc(NC(=O)Cn2c(=O)oc3cc(S(=O)(=O)N4CCC(C)CC4)ccc32)c1 | 12.5 µM (active) | –
CCOC(=O)c1cc2n(c1N)-c1ccccc1C2=O | 18.4 µM (active) | –
O=C(CSc1nc2ccc(Nc3nc(N4CCOCC4)nc(N4CCOCC4)n3)cc2s1)Nc1ccccc1F | 20.6 µM (active) | –
CCOc1cc(/C=C2/SC(=S)N(CC3CCCO3)C2=O)ccc1O (centres undefined) | 14.6 µM (active) | –
